# Source: PubChem BioAssay
# The list shows a part of the results. A number with no mark means an inactive call. The source made the active and inactive calls.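 Rule for the calls: active = mean inhibition above about 50% when retested at one dose (limit read from the data); inactive = the rest.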
# Experiment: luciferase luminescence interference by compounds, confirmation, artefact control for SENP inhibitor project, biochemical, single concentration, SENP8 reaction pre-completed (AID 488919);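 note: plate controls were DMSO wells with completed reaction for no effect and substrate without enzyme for full effect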
# Conditions: Pre-incubated SENP8/Z-RLRGG-aminoluciferin, at 12.5 µM, hits give high values
row,Compound,inhibition
1,CN(c1ccc2nc3ccccc3c(=O)n2n1)C1CCCCC1,77.2% (active)
2,CC(=C/c1ccccc1)/C=N/NC(=O)c1cc(C)oc1C,-2.7%
3,COc1cccc(C(=O)Nc2ccc(N3CCCC3)cc2)c1,86.3% (active)
4,CC(=O)Nc1cccc(C(=O)OCC(=O)c2ccc3c(c2)OCO3)c1,80.8% (active)
5,C(=N\Nc1ccc2ccccc2n1)/c1ccc2c(c1)OCO2,71.3% (active)
6,Cc1cccc(NC(=O)/C=C/c2ccc3c(c2)OCO3)n1,73% (active)
7,Clc1ccc(C2=CSC3=Nc4cccc5cccc(c45)N23)cc1,-2.1%
8,CC(=O)N(C1=C(Cl)C(=O)c2ccccc2C1=O)c1ccc(C(=O)O)cc1,4%
9,CCOc1ccc(-c2nnc(-c3ccco3)o2)cc1,15.9%
10,COc1cc(/C=C(\C#N)c2nc3ccccc3[nH]2)ccc1O,66.5% (active)
11,CC(C)n1cnc2c(NCc3ccccc3)cc(OCC3CCN(C)CC3)cc21,-4.2%
12,O=C(CSC(=S)N1CCOCC1)c1ccccc1,77% (active)
13,CSc1ccc(/C=N/NC(=O)c2cccc(Cl)c2)cc1,40.2%
14,Cc1cnc(NC(=O)c2ccccn2)s1,67.2% (active)
15,CCN1C(=O)c2cccc3c(N)ccc1c23,-6.4%
16,COc1ccc(-c2cc3ccc(OCc4nn[nH]n4)cc3oc2=O)cc1,70.6% (active)
17,O=C(Nc1ccc(Cl)cn1)c1ccc2c(c1)OCCO2,76.4% (active)
18,Cc1ccc2nc(-c3ccc(Br)cc3)cn2c1,-8.6%
